Screens (PubChem)
RecA splice inh = blocks M. tuberculosis RecA intein splicing; hit rate 0.75% among 290,000; P9WHJ3; inhibition, % (concentration not given with the values); cell-free RecA intein splicing, fluorescence; AID 2221; in the data active = inhibition above about 30%;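 note: 0% = vehicle wells and 100% = reference inhibitor control wells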
BH1578 lux ind = inducers of Vibrio cholerae quorum light production without autoinducers; V. cholerae BH1578 lux reporter, luminescence, 6 h; activation, % at 18.7 µM; hit rate 0.16% among 350,000; AID 588436; in the data active = activation mostly above about 9.7%, no sharp cut-off
Mtb UGM inh = inhibitors of M. tuberculosis UDP-galactopyranose mutase. purified UGM, fluorescence polarization probe displacement. hit rate 0.06% among 320,000. inhibition, % at 10 µM. AID 504406; in the data active = inhibition above about 10%, passing the limit was not always enough
Target sequence (P9WIQ1 whole entry, looked up): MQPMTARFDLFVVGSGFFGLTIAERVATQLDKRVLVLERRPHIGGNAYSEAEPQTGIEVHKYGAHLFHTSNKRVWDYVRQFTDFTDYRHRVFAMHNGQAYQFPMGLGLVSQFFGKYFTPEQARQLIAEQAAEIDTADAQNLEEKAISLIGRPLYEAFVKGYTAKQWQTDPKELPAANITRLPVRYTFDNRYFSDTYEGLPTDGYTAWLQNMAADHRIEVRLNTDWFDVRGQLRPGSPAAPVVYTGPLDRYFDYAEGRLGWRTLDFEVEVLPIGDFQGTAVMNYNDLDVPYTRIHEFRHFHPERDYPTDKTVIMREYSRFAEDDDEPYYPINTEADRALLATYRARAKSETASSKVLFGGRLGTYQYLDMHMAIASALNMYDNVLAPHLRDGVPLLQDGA
GDH-TPI counter-1 = GDH-TPI coupled enzyme inhibition counter-screen. GDH-TPI coupled enzyme counterscreen, NADH absorbance. inhibition, % at 4.8 µM. hit rate 1.2% among 360,000. AID 588335; in the data active = inhibition above about 30%;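 note: 0% = DMSO wells and 100% = wells lacking the enzyme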
Rv3671c protease = inhibitors of M. tuberculosis serine protease Rv3671c; hit rate 0.048% among 320,000; inhibition, % at 5.96 µM; P9WHR9; in the data active = inhibition above about 38%;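 note: extracellular domain of Rv3671c used as enzyme; 0% = enzyme with DMSO and 100% = no enzyme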
FBA Mtb inh = Mtb fructose-bisphosphate aldolase inhibition. inhibition, % at 1 µM. purified M. tuberculosis FBA, fluorescence read-out. hit rate 2.3% among 360,000. P9WQA3;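 note: 0% = vehicle and 100% = reference inhibitor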
Mtb FBA inh conf = Mtb FBA inhibition, confirmed | purified M. tuberculosis FBA, fluorescence read-out | hit rate 78% among 5,600 | shares compounds with FBA Mtb inh | inhibition, % at 1 µM;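 note: 0% = vehicle wells and 100% = reference inhibitor wells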
GDH-TPI counter-2 = inhibits GDH-TPI coupling enzymes, flagging Mtb FBA hits; GDH-TPI coupled enzyme counterscreen, fluorescence; inhibition, % at 1 µM; shares compounds with FBA Mtb inh; AID 652141; hit rate 81% among 5,600; in the data active = inhibition above about 10%
An asterisk follows results filed as active; i = inactive; / = no result shown; + = active, no number. Compounds with a hit are over-represented: about 4.1% of the library has one in this group of screens. Cut-off read from the data, not from the text of the source, unless noted: active = inhibition above about 27%; inactive = the rest.

SMILES | RecA splice inh | BH1578 lux ind | Mtb UGM inh | GDH-TPI counter-1 | Rv3671c protease | FBA Mtb inh | Mtb FBA inh conf | GDH-TPI counter-2
O=C(O)c1ccc(-c2ccccc2)[nH]1 | -12 | i | 7 | -5 | 3 | 2 | / | /
Cc1ccc(C(=O)N2CCN(CCNC(=O)C(=O)NCc3ccc(Cl)cc3)CC2)cc1 | 3 | 0 | -2 | 9 | 1 | 2 | / | /
Cc1ccc(NS(=O)(=O)c2ccc(Br)cc2)nc1 | -1 | -1 | -1 | -3 | -3 | 28* | + | +
CCC(Oc1ccc2c(c1)C(=O)CC(C)(C)O2)C(=O)NCCN1CCCCCC1 (stereo unspecified) | -15 | -7 | 1 | 12 | 1 | 59* | -3 | -6
O=C(Nc1ccc2oc(-c3cccnc3)nc2c1)c1ccc(Br)o1 | -5 | i | -3 | 17 | -6 | 14 | / | /
CC(=O)c1nn(-c2ccc(C(F)(F)F)cc2)c(=O)[nH]c1=O | 0 | 1 | 5 | 9 | 8 | 0 | / | /
CC(NC(=O)c1ccccc1O)c1ccccc1 (stereo unspecified) | 3 | -11 | 1 | 5 | 4 | 41* | 156* | 122*
O=c1nc2c(-c3ccccc3F)n[nH]n2c2ccccc12 | 0 | -1 | 2 | -2 | 10 | 49* | 77* | 57*
COc1cc(C(=O)NCCNc2nc3c(C)cccc3cc2C#N)cc(OC)c1OC | / | i | / | -1 | / | 1 | / | /
C/C=C(/C)C(=O)O[C@@H]([C@H](O)c1cc2ccc(=O)oc2cc1OC)C(C)(C)O[C@@H]1O[C@H](CO)[C@@H](O)[C@H](O)[C@H]1O | / | i | 1 | 12 | -1 | 59* | 161* | 146*
CCOC(=O)C1=CN(Cc2ccc(OC)cc2)C=C(C(=O)OCC)C1c1cccs1 | -14 | i | 0 | 5 | -1 | 32* | 151* | 136*
CC(=O)c1cccc(NC(=O)C(C)Sc2nnc3ccccn23)c1 (stereo unspecified) | / | -5 | / | 12 | / | 0 | / | /
O=S(=O)(Nc1nc(-c2ccco2)c(-c2ccco2)s1)c1ccc(F)cc1F | / | i | / | -5 | / | 1 | / | /
Nc1ccc2nn(-c3cc([N+](=O)[O-])ccc3O)nc2c1 | 9 | 0 | -1 | 18 | -8 | -1 | / | /
O=C(N=Nc1c(O)[nH]c2ccc([N+](=O)[O-])cc12)c1ccccc1Cl | 2 | 0 | 0 | 22 | -5 | 0 | / | /
Cc1ccc2cc3cc(C(=O)NCc4ccco4)oc3nc2c1 | 1 | i | 2 | 34* | 0 | 46* | 8 | -5
CC(C)COc1ccc(-c2nnc(-c3ccco3)o2)cc1 | 6 | 2 | 0 | 2 | -4 | 43* | 54* | 43*
O=C(CCCN1C(=O)S/C(=C\c2ccccc2)C1=O)NNC(=O)c1ccccc1O | 2 | 0 | -1 | 13 | 5 | -6 | / | /
CC(C)(C)OC(=O)C[C@H]1C/C=C\C[C@@H](CC(=O)N[C@@H](CO)Cc2ccccc2)C(=O)NCCOC1=O | / | 0 | -6 | 6 | 3 | -1 | / | /
CC(=O)/C=C(\C)Nc1ccc(-c2cnc(-c3ccccc3)o2)cc1 | 10 | i | 4 | 19 | 0 | 90* | 91* | 76*
COCc1cc(C)nc(NCCc2ccccc2)c1C#N | -2 | i | -2 | 6 | -3 | 72* | + | 182*
CC(OC(=O)c1ccccc1NCCO)C(=O)Nc1ccc(S(=O)(=O)N2CCOCC2)cc1 (stereo unspecified) | -6 | 1 | 1 | 1 | -1 | 57* | 58* | 54*
CC(C)NC(=O)C1Cc2c(-c3ccc4c(c3)OCO4)ccnc2O1 (stereo unspecified) | / | 0 | / | 4 | / | 52* | 111* | 91*
CN1CCN(c2cc(-c3ccccc3)nc3cc(-c4ccc(F)cc4)nn23)CC1 | -4 | 5 | -1 | 3 | 4 | 26 | / | /
O=C(NCCc1cn2cccnc2n1)C1CCC(=O)N(Cc2ccccc2F)C1 (stereo unspecified) | / | 0 | / | 6 | / | 94* | 60* | 39*
SMILES | RecA splice inh | BH1578 lux ind | Mtb UGM inh | GDH-TPI counter-1 | Rv3671c protease | FBA Mtb inh | Mtb FBA inh conf | GDH-TPI counter-2
Cc1nc2nc(C(F)(F)F)[nH]c2nc1C | / | i | / | 12 | / | -2 | / | /
O=C(O)c1ccc2ncc(NC(=O)c3ccc(F)cc3)c(=O)n2c1 | 2 | 0 | 0 | 20 | 4 | 5 | / | /
CN(C)C(=O)c1ccc(NC(=O)CN2C(=O)NC3(CCCc4ccccc43)C2=O)cc1 (stereo unspecified) | -5 | i | 5 | 1 | 6 | 2 | / | /
Cc1ccc(C)c(COC(=O)CCN=C2NS(=O)(=O)c3ccccc32)c1 | 0 | i | 1 | 11 | -17 | 4 | / | /
CCOc1ccc(-c2nc(C#N)c(NC3CC3)o2)cc1 | 2 | -1 | 0 | 8 | -8 | 96* | -3 | -7
COc1ccc(S(=O)(=O)N2CCCC(C(=O)NCC3CCCO3)C2)cc1OC (stereo unspecified) | -2 | 0 | 2 | -5 | -7 | 3 | / | /
Cc1[nH]nc2c1-c1nc3ccccc3nc1C(C)(C)C2 | 0 | 21 | -1 | 25 | -13 | 38* | 16 | 18*
O=C(COc1ccc2c3c(c(=O)oc2c1)CCC3)N1CCN(c2ccccc2)CC1 | 5 | 1 | -5 | 10 | 5 | 9 | / | /
CNC(=O)Oc1ccc(-c2cn3cc(Cl)ccc3n2)cc1 | 2 | 0 | 0 | 25 | -2 | 16 | / | /
CCCCc1cc(=O)oc2c(C)c(OCc3nn[nH]n3)ccc12 | -1 | 0 | -3 | 12 | -10 | 28* | 59* | 43*
CCOc1nc(NC2CCCC2)nc(N2CCC(C)CC2)n1 | 3 | -1 | 2 | -2 | 2 | -2 | / | /
CC(C)(C)c1csc(NC(=O)c2ccccc2O)n1 | 1 | i | 0 | 23 | -9 | 37* | 43* | 36*
CC1CCN(c2oc(-c3ccc(F)cc3)nc2C#N)CC1 | 4 | -1 | 1 | 9 | -6 | 97* | -1 | -2
CCCCc1cc(=O)oc2cc(OCC(=O)N3CCc4ccccc43)ccc12 | 8 | i | -1 | 0 | 6 | -5 | / | /
COc1ccc(OC)c(NC(=O)CSc2nc3scc(C)c3c(=O)[nH]2)c1 | 1 | i | -1 | 0 | 0 | 0 | / | /
COc1ccc(C(=O)NCCNc2nc3c(C)cccc3cc2C#N)cc1OC | -29 | i | 1 | -15 | 3 | 29* | + | +
COc1cc(C(=O)N2CCN(C(=O)C3CCCO3)CC2)cc(OC)c1OC (stereo unspecified) | / | 1 | / | 0 | -6 | 1 | / | /
COc1ccc(C2C3=C(CC(C)(C)CC3=O)Nc3nc(C)nn32)cc1OC (stereo unspecified) | -1 | i | -2 | 12 | 7 | 36* | + | +
CCN1C(=O)c2cccc3c(S(=O)(=O)N(C(C)=O)c4ccc(OC(C)=O)cc4)ccc1c23 | / | -1 | 3 | 12 | -7 | 53* | + | +
N#Cc1cc2c(=O)n3ccccc3nc2n(-c2ccc(Cl)cc2)c1=O | -125 | -1 | -1 | 2 | 1 | 49* | 10 | -5
